hERG WT inh – blocks the wildtype human KCNH2 potassium channel; Q12809; U2OS, BacMam KCNH2, thallium flux FluxOr; stronger effect = lower value; activity change, % at 1.84 µM; 0.37% of 340,000 active;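 active = maximum activity change below -70%; inconclusive = maximum activity change between -70% and -50%; inactive = maximum activity change above -50%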
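U2OS cells were transduced with wild-type KCNH2 virus (2.03 x 10^8 / mL) for 4 h at room temperature, then cultured overnight at 37 C. Thallium flux was read with FluxOr dye. Rate constants were normalized to DMSO controls.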
ClpP mod – qHTS Assay for Activators of ClpP | Potency, µM (series often up to 57.5 µM) | ATP-dependent Clp protease proteolytic subunit (Bacillus subtilis (strain 168)), P80244 | purified B. subtilis ClpP, FRET peptide cleavage, 20 min | 1.9% of 340,000 active | AID 651965, 2013; active = well fitted falling curve with a large enough effect; inconclusive = small, poorly fitted or top-dose-only effect; inactive = no such curve, though single readings can be large or run the other way; note: the source files actives as falling curves though it sought activators and does not explain the sign; nearly all actives have a fitted effect of over 65% in size
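FRET quenching reversal measured ClpP activation: 10 microg/mL B. subtilis ClpP at pH 8 with the FRET-FV decapeptide, read at 430 nm after 320 nm excitation. The 20-min minus 0-min signal was scaled between DMSO/no-enzyme wells and ADEP (5.8 microM final).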
TRPV1 ag – human TRPV1 agonism; Q8NER1; TRPV1-expressing cells, Fluo-8 calcium influx, agonist mode; activation, % at 8.33 µM; 0.19% of 320,000 active; AID 540275; in the data active = activation above about 80%; inconclusive = between about 30% and that limit
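Fluo-8 calcium influx in TRPV1-expressing cells, kinetic read (ex 480/em 520 nm). Compound added and read 3 min for agonist activity, followed by capsaicin at EC20 final and 2 min further read for enhancement.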
TRPV1 potentiator – potentiators of human vanilloid receptor 1 (TRPV1); TRPV1-expressing cells, Fluo-8 calcium influx, capsaicin EC20 potentiation; Q8NER1; potentiation, % at 8.33 µM; AID 540277; 0.02% of 320,000 active; in the data active = potentiation above about 80%; inconclusive = between about 30% and that limit
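Cells expressing TRPV1 were dye-loaded with Fluo-8 and read kinetically: 10 s baseline, 3 min after compound (agonist portion), then 2 min after EC20 capsaicin (allosteric enhancer portion). Calcium-bound dye fluorescence at 480/520 nm.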
KCNH2 3.1 block – KCNH2 3.1 (human) potassium channel inhibition. AID 720553. U2OS KCNH2 3.1, thallium flux FluxOr; stronger effect = lower value. 0.95% of 340,000 active. activity change, % (tested at about 1.8 µM);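 active = maximum activity change below -70%; inconclusive = maximum activity change from -70% to -50%; inactive = maximum activity change above -50%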;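 note: thallium influx rate constant from kinetic fluorescence after stimulation buffer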
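Thallium flux via FluxOr fluorescence (Red40 quencher, 45 min loading) in U2OS cells virally expressing the KCNH2 3.1 isoform (1.77 x 10^8 /mL virus, overnight at 37 C). Rate constants from 2-min kinetic reads post-stimulation, normalised to positive and negative controls.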
p53 reactivation – mutant p53 re-activation in reporter cells; H1299 p53-A138V BP100-luciferase reporter, luminescence, 24 h; Potency, µM (top dose mostly 92.2 µM), most hits filed as activators; 0.063% of 320,000 active; AID 504706; active = well fitted activation curve with a large enough effect; inconclusive = small, poorly fitted or top-dose-only effect; inactive = no such curve, though single readings can be large or run the other way; note: nearly all actives have a fitted effect of over 45% in size
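H1299 (p53-null), stable ts p53-A138V + BP100-Luc; 1000 cells/well, Opti-MEM/10% FBS; cpd 4 pt, 1:5; 24 h, 37 deg C, 5% CO2; detection reagent 10 min RT; luminescence.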
Hits are given with their value; n = inactive; u = inconclusive; x = no result shown. Most compounds without a hit are left out; they make up all but 2.6% or so of the library.

SMILES	hERG WT inh	ClpP mod	TRPV1 ag	TRPV1 potentiator	KCNH2 3.1 block	p53 reactivation
Cc1cc2nc(-c3cccnc3SCC(=O)NCc3ccco3)[nH]c2cc1C	n	16µM	n	n	n	u
COC(=O)CN(C(=O)CSc1nnc(-c2cccc(OC)c2)o1)c1ccc(OC)cc1	n	16µM	n	n	n	n
Cc1cc(C)n2nc(SCc3ccccc3C(=O)O)nc2n1	-144	n	n	n	-191	n
CC(Nc1ccc(Br)cn1)c1cc(Cl)ccc1O (configuration not stated)	n	n	n	n	-72	n
CCOc1cccc2cc(C(=O)NCc3ccc(C)cc3)c(=N)oc12	n	n	n	n	-208	n
CC(=O)Nc1ccc2nc(NC(=O)COc3ccccc3C)sc2c1	n	n	n	n	u	n
O=C(c1ccc2c(c1)N(Cc1ccccc1)C(=O)c1ccccc1S2(=O)=O)N1CCN(c2ccccn2)CC1	x	n	x	x	x	x
COc1ccc(CCn2c(=N)c(C(=O)NCC3CCCO3)cc3c(=O)n4ccccc4nc32)cc1 (configuration not stated)	u	n	u	n	-86.2	n
COc1ccc(-c2ccnc(SCC(=O)Nc3ccccn3)n2)cc1	n	35µM	n	n	n	n
COc1ccc(-c2cc(C(C)=O)c(C)n2CCC(=O)Nc2ccc(C)c(Cl)c2)cc1	x	n	x	x	x	x
CC1CN(C(=O)N2CCC(C(=O)NCCCc3ccccc3)CC2)c2cc(Cl)ccc2O1 (configuration not stated)	x	n	x	x	x	x
CCCCc1cc(=O)oc2cc(C)cc(OCC(=O)O)c12	n	8.9µM	n	n	n	n
CCOC(=O)c1cnc(Cc2ccccc2)[nH]c1=O	n	n	n	n	n	x
CCc1ccc(OCCCn2c(CCNC(=O)C3CCCCC3)nc3ccccc32)cc1	x	n	x	x	x	x
C[C@H]1CN([C@@H](C)CO)C(=O)c2cc(Br)cnc2O[C@H]1CN(C)C(=O)C1CCC1	n	n	x	x	n	x
O=C(NCc1ccccc1)C(c1ccccc1)n1c(=O)c(-c2cc3ccccc3[nH]2)nc2ccccc21 (configuration not stated)	x	n	x	x	x	x
Cc1cc(C(=O)Nc2ccc3ccccc3c2)c(C)o1	n	x	u	n	n	25.1µM
O=C(c1cccc(S(=O)(=O)N2CCCC2)c1)N1CCCC(C(F)(F)F)C1 (configuration not stated)	n	28µM	n	n	n	n
O=S(=O)(Nc1nc(SCc2ccc(Cl)cc2)n[nH]1)c1ccc(F)cc1	n	18µM	n	n	n	n
N=C1/C(=C\c2coc3ccccc3c2=O)C(=O)N=C2SC(c3ccncc3)=NN12	n	x	91	n	n	n
CCCNC(=O)C1(C)CCCN(Cc2cccs2)C1 (configuration not stated)	x	n	x	x	x	x
Cc1cc(=O)[nH]c2ccccc12	n	n	n	n	n	n
O=C(O)CCc1nn2c3ccccc3n(CC(=O)c3ccccc3)c2nc1=O	n	31.6µM	n	n	n	n
O=[N+]([O-])c1ccc(COc2ccc(Br)cc2CN2CCOCC2)cc1	n	n	n	n	-90	n
COc1cccc(CNCCc2c[nH]c3ccccc23)c1OCc1ccc(F)cc1	n	n	n	n	n	n
SMILES	hERG WT inh	ClpP mod	TRPV1 ag	TRPV1 potentiator	KCNH2 3.1 block	p53 reactivation
COc1ccc(CNC(=O)c2cnc3sc(N4CCCC4)nn3c2=O)cc1OC	x	15.8µM	x	x	x	x
CCOC(=O)c1ccc(-c2ccc(/C=C(\C#N)C(=O)Nc3ccc(C)cc3OC)o2)cc1	x	n	x	x	x	x
CCC(=O)c1cc(F)c(N2CCN(C(=O)Cc3ccccc3)CC2)cc1C	n	n	90.6	n	n	n
N#Cc1cnn2c(-c3ccccc3)ccnc12	n	25µM	n	n	n	x
O=C(O)Cc1coc2cc3c(cc12)CCC3	n	25µM	n	n	n	n
Cc1ccccc1/C=N\NC(=O)c1csnn1	n	n	x	x	n	n
COc1ccc2[nH]c(=O)c(CN(CCN3CCCC3)C(=O)Nc3ccccc3Cl)cc2c1	n	32µM	n	n	n	n
COC(=O)c1[nH]c2cccc(OC)c2c1NC(=O)CN(C)CC1OCCO1	n	32µM	n	n	n	n
Cc1cccc(OCC(=O)Nc2cc(-c3nc4cc(Cl)ccc4o3)ccc2C)c1	x	n	x	x	x	x
O=C(CN1C(=O)COc2ccc(S(=O)(=O)Nc3ccccc3)cc21)Nc1cccc(Cl)c1	x	n	x	x	x	x
N#Cc1c2n(c3c(-c4ccccc4)ncnc13)CCC2	n	32µM	n	n	n	n
CCOc1ccc2[nH]c(=O)c(CN(CCO)C(=O)CC)cc2c1	n	28µM	n	n	n	n
Cc1ccc(CN(C(=O)COc2cccc([N+](=O)[O-])c2)c2ccccn2)o1	x	n	x	x	x	x
CC1(C(=O)O)CCN1C(=O)c1cccnc1Oc1ccccc1 (configuration not stated)	x	n	x	x	x	x
COc1cc(/C=N\NC(=O)CNC(=O)C2COc3ccccc3O2)ccc1O (configuration not stated)	n	n	n	n	n	n
N#Cc1cc(Cl)c(N2CCOCC2)cc1C#N	n	n	n	n	n	n
O=C(CSc1nc2nn(-c3ccccc3)c(=O)c-2c2n1CCCCC2)c1ccc(O)c(O)c1	n	n	n	n	n	28.2µM
Cc1ccn2c(Nc3ccc(F)cc3)c(-c3ccc(C)o3)nc2c1	x	n	x	x	x	x
Cc1cc(C)cc(OC(=O)c2cc(-c3ccc4c(c3)OCCO4)on2)c1	x	31.6µM	x	x	x	x
CCOc1ccccc1NS(=O)(=O)N(C)C	n	n	n	n	n	n
O=C(c1ccc(-c2cccc(Cl)c2)o1)N1CCN(c2ccc([N+](=O)[O-])cc2)CC1	u	n	n	n	-101	n
COc1ccc(N2CCN(C(c3ccccc3)c3nnnn3Cc3ccccc3)CC2)cc1 (configuration not stated)	x	n	x	x	x	x
CC(C)(C)c1ccc(C(=O)Nc2cccc([N+](=O)[O-])c2)cc1	n	n	84	n	n	u
